# In PubChem BioAssay AID1053175 (ICCB-Longwood Screening Facility, Harvard Medical School, 2014):
# Among all 330,000 compounds or so, about 700 (0.21%) were called active. This is one part of a sample in which actives are shown more often than they occur. Unmarked numbers belong to inactive results.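 How the source made its calls: active means OD600 absorbance below the run mean of sample wells minus 3.6 SD, in any replicate (cut at about 0.56 in these data); inactive means the rest.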
# Assay: E. coli growth inhibition, primary screen, OD600 (AID 1053175)
# Settings: Escherichia coli growth, OD600, 23 h; stronger effect = lower value
row,Compound,OD600 absorbance
1,Nc1nonc1C(=O)NN=Cc1ccc([N+](=O)[O-])o1,0.449 (active)
2,CN1CCN(N=Cc2c[nH]c3ccccc23)CC1,0.702
3,Oc1ccc(C=NNP(=S)(c2ccccc2)c2ccccc2)cc1O,0.685
4,CC12CCC3C(CCC4CC(=NO)CCC43C)C1CCC2O (stereo not given),0.701
5,COC(=O)C1=C(c2ccc(F)cc2OCc2ccccc2)CC2CCC1N2C(=O)NCc1ccco1 (stereo not given),0.626
6,C[C@]12CCC3c4ccc(O)c(O)c4CCC3C1CCC2O (stereo not given in full),0.667
7,COc1cccc(N2C(=O)NC(=O)/C(=C\c3ccc([N+](=O)[O-])s3)C2=O)c1,0.482 (active)
8,O=C1NC(=O)N(c2ccccc2)C(=O)/C1=C/c1ccc([N+](=O)[O-])s1,0.531
9,Cc1ccc(-n2c(-c3ccc([N+](=O)[O-])cc3)nc3ccccc3c2=O)cc1,0.718
10,COc1ccc(N2C(=O)/C(=C/c3ccco3)C(=O)NC2=S)cc1,0.67
11,COC(=O)C1=C(c2ccc(OC(F)(F)F)cc2)CC2CCC1N2C(=O)NC1CC1 (stereo not given),0.688
12,COCCNC(=O)N1C2CCC1C(C(=O)OC)=C(c1ccc(OC(F)(F)F)cc1)C2 (stereo not given),0.679
13,CCCCCCCCCCCCn1ccc(=N)cc1,0.07 (active)
14,COc1ccc(-n2c(C=C3C(=O)Nc4ccccc43)nc3ccccc3c2=O)cc1,0.706
15,C=C1C(=O)OC2CC(C)C3C=CC(=O)[C@@]3(C)C(O)C12 (stereo not given in full),0.625
16,COC(=O)C1=C(c2ccc(S(C)(=O)=O)cc2)CC2CCC1N2C(=O)NCc1ccc(F)cc1 (stereo not given),0.701
17,O=[N+]([O-])c1cnc2ccc3ccccc3c2c1,0.447 (active)
18,CCN(CC)c1ccc([N+](=O)[O-])c2cccnc12,0.662
19,COC(=O)C1=C(c2cccc(OC)c2OC)CC2CCC1N2C(=O)N1CCOCC1 (stereo not given),0.685
20,CNC(=O)Nc1ccc(C(=O)NN=CC23CC[C@@H](O)CC2(O)CC[C@@H]2[C@@H]3CCC3(C)C(C4=CC(=O)OC4)CCC23O)cc1 (stereo not given in full),0.72
